DAX1 inh-1 – inhibitors of human orphan nuclear receptor DAX1 (NR0B1). P51843. HEK293 Gal4-DAX1 luciferase reporter, luminescence. inhibition, % at 6.75 µM. 340,000 compounds, 0.99% hits;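 active = inhibition above the mean over all tested compounds plus 3 SD, cut at about 4.2% in these data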;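 note: 0% = DAX1-transfected cells with DMSO and 100% = empty-vector control cells with DMSO; inhibition shows as a rise in luminescence from relieved DAX1 repression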
Target sequence (P51843 207-470 limits assumed): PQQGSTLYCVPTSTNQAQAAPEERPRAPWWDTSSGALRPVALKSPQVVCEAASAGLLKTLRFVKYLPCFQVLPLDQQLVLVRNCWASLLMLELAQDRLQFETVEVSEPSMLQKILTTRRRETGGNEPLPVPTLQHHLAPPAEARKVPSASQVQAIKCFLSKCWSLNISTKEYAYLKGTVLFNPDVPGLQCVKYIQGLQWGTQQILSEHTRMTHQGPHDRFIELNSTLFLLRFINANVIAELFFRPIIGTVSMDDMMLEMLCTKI
SMARCA2 act – increases SMARCA2 function in MMTV reporter cells; MG213 cells, MMTV-luciferase reporter, dexamethasone, overnight; activation, % at 9.1 µM; 370,000 compounds, 1% hits; AID 652017; in the data active = activation above about 7.8%;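 note: 0% = vehicle wells and 100% = reference activator wells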
hgDAF-12 ag – activates the H. glycines DAF-12 receptor ligand-binding domain; activation, % at 6.8 µM; AID 687014; HEK293 GAL4-hgDAF12 UAS-luciferase reporter, agonist luminescence; normalized to butyrate control; 370,000 compounds, 1.8% hits;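 active = activation above a cutoff set at the mean of all screened compounds plus 3 SD, cut at about 10% in these data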;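 note: 0% = DMSO wells and 100% = sodium butyrate wells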
DAX1 inh-2 – DAX1 (NR0B1) inhibition, primary screen; HEK293T StAR-luciferase reporter, SF-1/DAX-1 repression relief; inhibition, % at 6.8 µM; 370,000 compounds, 1.1% hits; AID 652010;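 active = inhibition above the mean over all tested compounds plus 3 SD, cut at about 3.6% in these data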;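 note: 0% = DAX-1 cells with DMSO and 100% = cells lacking DAX-1 with DMSO; higher inhibition means more luminescence from relief of DAX-1 repression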
ssDAF-12 act – activators of S. stercoralis DAF-12 nuclear receptor | activation, % at 6.8 µM | HEK293 ssDAF-12/GRIP1 lit1-tk-luc reporter, luminescence; % of 3 µM dafachronic acid response | 370,000 compounds, 1% hits | AID 652126;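 active = activation above the mean over all tested compounds plus 3 SD, cut at about 0.9% in these data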;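 note: 0% = DMSO-only wells and 100% = 3 µM delta7-dafachronic acid wells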
hcDAF-12 act – H. contortus DAF-12 activation, primary screen; HEK293 hcDAF-12 lit1-tk-luc reporter, luminescence; 0% DMSO, 100% Δ7-dafachronic acid; activation, % at 6.8 µM; 370,000 compounds, 1.4% hits; AID 652067;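 active = activation above the mean of all tested compounds plus 3 SD, cut at about 5.5% in these data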;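 note: 100% = response to 3 µM Δ7-dafachronic acid high control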
SMARCA2 conf – SMARCA2 activation, confirmation screen | shares compounds with SMARCA2 act | MG213 cells, MMTV-luciferase with dexamethasone, luminescence, overnight; MG213 cells expressing E1A, Rb sequestered; DMSO wells 0%, reference activator 100% | activation, % at 9.1 µM | 3,500 compounds, 30% hits | AID 652260;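 active = activation above its plate's cutoff, the mean activation of tested wells plus 3 SD, cut at about 7.9% in these data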
VP16 Luc act – counter-screen for SMARCA2 activators: GAL4-VP16 luciferase reporter activation. 3,500 compounds, 41% hits. activation, % at 9.1 µM. HEK293 GAL4-VP16 pG5luc reporter, luciferase luminescence; scaled: DMSO wells 0%, SAHA wells 100%. shares compounds with SMARCA2 act;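 active = activation above the solvent-only control well mean plus 3 SD, averaged across control plates, cut at about 5.2% in these data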
* = called active by the depositor; x = no result shown. Only some compounds are listed: those with a hit (about 4.8% of all), similar ones and a draw of the others.

SMILES	DAX1 inh-1	SMARCA2 act	hgDAF-12 ag	DAX1 inh-2	ssDAF-12 act	hcDAF-12 act	SMARCA2 conf	VP16 Luc act
Nc1ccc(Nc2nc(-c3cccs3)cs2)cc1	0.9	5.8	4.2	0.2	-1.3	1.6	x	x
CC(C)COc1ccc(-c2csc(N3CCC(C(N)=O)CC3)n2)cc1	x	x	4.2	x	-1.9	-4.0	x	x
CCCCCn1cc(CCC(=O)Nc2ccc(N(C)c3ccccn3)cc2)c2ccccc21	x	-1.4	5.9	0.0	-1.3	-1.5	x	x
CS(=O)(=O)Nc1ccc(C2=NN(S(C)(=O)=O)C(c3ccc4c(c3)OCO4)C2)cc1 (configuration not stated)	2.1	10.1*	10.7*	2.7	-0.7	1.5	15.6*	6.6*
S=C(NC1CCCC1)N1CCOCC1	-0.7	8.2*	0.1	-0.1	-1.4	-0.1	-1.7	1.8
COC(=O)C[C@H]1CC[C@@H]2[C@@H](COc3ccc(NC(=O)Nc4cccc(C)c4)cc3C(=O)N2C)O1	x	-3.0	4.0	-0.6	-0.6	-1.1	x	x
CN1CCN(C(=O)c2cc(-c3ccccc3)on2)CC1	0.1	1.6	3.6	1.2	-0.8	0.6	x	x
CCOC(=O)CSc1n[nH]c(-c2ccco2)n1	3.0	9.4*	1.9	-0.2	-1.2	-0.9	-4.8	1.8
O=C(NN=C1CCCCCCCCCCC1)c1ccccc1F	-0.2	17.4*	11.8*	2.8	0.1	2.7	-1.0	1.9
N#CCOc1nc(N2CCCC2)nc(N2CCCC2)n1	-0.9	-3.2	-1.9	0.2	-0.9	-1.2	x	x
COc1cc(/C=C2\COC/C(=C\c3ccc(O)c(OC)c3)C2=O)ccc1O	-6.4	13.2*	-10.2	-1.8	-2.4	-3.1	3.9	-0.8
O=C(C=Cc1cccc(Cl)c1)c1ccccc1	0.3	10.5*	2.5	-1.7	-0.3	-0.4	2.0	1.6
Cc1ccc2nc(-c3cccnc3)oc2c1	1.8	5.9	7.8	0.7	-0.5	4.5	x	x
C[C@H]1COc2cc(N3CCOCC3)ccc2S(=O)(=O)N1	x	-4.4	5.1	-0.7	-0.9	-0.1	x	x
CCOC(=O)c1c(NC(=O)C(NCCN(C)C)c2ccccc2)sc2c1CCCC2 (configuration not stated)	-1.1	12.8*	1.0	0.2	-1.1	-0.6	-13.5	4.3
Cc1ccc(NC(=O)CSc2nnc(-c3cccnc3)n2Cc2ccco2)cc1C	x	-1.9	0.8	0.8	-0.6	-2.7	x	x
CC(C)(C)c1ccc2cccc(F)c2n1	x	9.4*	1.6	0.4	-0.7	2.0	-1.3	1.0
O=[N+]([O-])c1cnc(Sc2ccncn2)s1	-0.2	11.7*	1.4	-0.8	-1.1	-1.0	-15.4	5.5*
CC(=O)CC[C@H]1CC[C@]2(CCCN(C(=O)c3ccc4ccccc4n3)C2)O1	x	1.7	0.6	-0.4	-1.4	0.2	x	x
N#Cc1ccc(OC[C@@H](O)CN2CCC(C(O)(c3ccccc3)c3ccccc3)CC2)cc1F	x	-2.7	-1.2	1.4	-1.1	-1.8	x	x
Cc1ccn2c(NC(=O)c3ccccc3)c(-c3cccs3)nc2c1	-0.6	-3.9	0.3	-0.6	-0.8	3.5	x	x
Cc1ccsc1C(=O)Nc1ccc(OCc2ccccc2)cc1	1.1	8.6*	7.3	1.2	-0.6	0.9	4.5	6.6*
O=C1N/C(=C/c2ccc(N3CCOCC3)o2)C(=O)N1c1ccccc1	-1.6	13.9*	-0.4	-0.9	-1.1	1.3	3.0	1.8

Bioassay records (PubChem)
